Laboratory results published in the supplement of paper PMC11417369.
± gives the standard deviation of the averaged measurements. The full ranking holds about 25,000 sequences; the median of “ln(normalized median fluorescence intensity)” is about 10, and the highest 2% start at about 12. The list comes from a sample in which the highest values are over-represented; it also holds similar and randomly drawn sequences.

Tested on: PfAP2-G AP2 domain (GST-tagged)
Test: gcPBM binding intensity (ln(normalized median fluorescence intensity)); higher = stronger DNA binding
Method in brief: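 Binding intensity values are the highest Masliner-normalised natural-log median intensity among replicate spots of either probe orientation. The binding step lasted 1 h in 1× PBS with 1% milk, 0.2 mg/ml BSA, 0.5% salmon testes DNA and 0.03% Triton X-100, using GST-tagged P. falciparum DNA-binding domains expressed in E. coli on an Agilent 4 × 180k array of primer-extended double-stranded 36-bp intergenic genomic probes plus negative controls. Alexa488 anti-GST antibody and a 488 nm scan detected bound protein.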

| Sequence | gcPBM binding intensity (ln) |
| --- | --- |
| CTTTTGCCCAAAAAGGTACACACCACAATGTACATA [CACACA_site809] | 11.6 ± 0.91 |
| ATATATATATACATATGTACATATAAAATAATTTTG [XGTACX_site3731] | 11.1 ± 0.74 |
| AATTTTTCATCAAGTTGTACAATTATTTGTTTGTTT [XGTACX_site3113] | 11.3 ± 0.73 |
| TGAAAATAGTTAATTTGTACACAAAAATTAAGAAAA [XGTACX_site5794] | 11.2 ± 0.8 |
| ATAAAAATAAATAAATGTACATATATATATATATAT [XGTACX_site1277] | 11.1 ± 0.58 |
| ACATATATATATATGTGTACATATTTATACAACAAT [XGTACX_site6660] | 11.6 ± 0.78 |
| CGGCACATTCTATATACACACATATAAATATATACA [CACACA_site566] | 9.97 ± 0.042 |
| TATATTTATTTTCTGTGTACACATATGTTGTGTATT [XGTACX_site7640] | 11.6 ± 1 |
| TATCATATATGAAGGTGTACGATTTATTATATAAAT [XGTACX_site7010] | 11.4 ± 0.95 |
| CATATTTTCTTGTGTACACATTTATTTTATACTATA [CACACA_site6032] | 11.7 ± 0.97 |
| TATTTATACATACGTACACACAAATATTAAAATATA [CACACA_site7004] | 11.5 ± 0.96 |
| AAAGACAAAAGGAATTGTACATAATATATAAAATAT [XGTACX_site2923] | 10.8 ± 0.54 |
| AAAAAATTCTGGTACTGTACACATTTTTTTAAATTT [XGTACX_site6904] | 11.7 ± 1 |
| TTATTGTACTTGCTCGCATGCAATAAAAATATATTA [TGCATGCA_site580] | 11.2 ± 1.1 |
| TGTATGATTATGTTGTGTACGTAAAATATGAAAAAT [XGTACX_site1720] | 11.5 ± 0.89 |
| GAATGGACGTTAGGGGGTACGTATAAAATTTATCAA [XGTACX_site683] | 11.7 ± 0.81 |
| ATATTTATATTTTCATGTACGTATTTTTATATATAT [XGTACX_site8478] | 11.6 ± 0.96 |
| TTTTTCCAATCAGATGCATGTTACTATATTTGGTTC [TGCATGCA_site52] | 9.96 ± 0.014 |
| TAATAAATAAGACACACACACATATATATATATTAT [CACACA_site1389] | 10.01 ± 0.042 |
| AAAAACGAAAAAAATACACACCTGAAAAGATATGTA [CACACA_site4644] | 9.72 ± 0.16 |
| CCCCCCCACGGACACACACACATACATACCACATAT [CACACA_site5303] | 11.7 ± 0.75 |
| TTATGTTCTTTAAAACCACACACCCCCCAACCCCCC [CACACA_site8742] | 11.6 ± 0.87 |
| TACAAAATAACTAGCACACATATGTATAAACATATA [CACACA_site5948] | 10.1 ± 0.17 |

| Sequence | gcPBM binding intensity (ln) |
| --- | --- |
| AATAATTTCCAAAAATGTACATATATTTACATATAT [XGTACX_site1790] | 10.9 ± 0.52 |
| GTACAGATGTAGTATGCATGTAATTATATATAAATT [TGCATGCA_site292] | 11.1 ± 0.47 |
| TTTTTTTTTTTTTTTTTTTGTCTTATATATTACGGA [CACACA_negctrl_site322] | 9.64 ± 0.67 |
| CATAAAAATGGATACACACACATAATATATATATAT [CACACA_site3619] | 10.2 ± 0.3 |
| ATTCTTTTATTTAGTAGTACATTTGTATTTTATTCA [XGTACX_site5790] | 11.5 ± 0.95 |
| TTTCAAAGGAAATGGTGTACACAATTTTTCCTTTTT [XGTACX_site2340] | 11.7 ± 0.88 |
| ATATAAAAAAAAAAAAGTACACATAAACAAATGCAT [XGTACX_site4241] | 11.7 ± 1 |
| TATATAATATATATATGTACACATATACATTTTTAT [XGTACX_site2832] | 11.5 ± 0.97 |
| CAATTTATAAAGAAAACACACATATACATAAATACA [CACACA_site4829] | 10.2 ± 0.16 |
| AAATTACCCTTGTGTACACATATATTATCTGTATTA [CACACA_site4514] | 12 ± 1.4 |
| TATATTATATTTTTATGTACTTATTTATTTTGTTTC [XGTACX_site6145] | 11.3 ± 0.67 |
| AACATATAAAAATGTGCACACACACCCATATATATA [CACACA_site1525] | 10.4 ± 0.3 |
| ATATAAGAACAAAATTGTACATAAATATTTATATAA [XGTACX_site7404] | 10.8 ± 0.54 |
| TATATATATATATATTGTACATATATTATTATATAT [XGTACX_site7447] | 10.9 ± 0.53 |
| TTGAAAATGAAAAAATGTACTTAAAAAAAAGGAACA [XGTACX_site8664] | 11.2 ± 0.71 |
| AAAAATTTATTTTGTTTTTTAAGATTTTTTTTTTTT [CACACA_negctrl_site1210] | 9.46 ± 0.028 |
| TAAATTATAATATGCACACAAAATGTTATATTAAAA [CACACA_site376] | 9.97 ± 0.26 |
| TTTATTTATTATTATGTACACACTATATTAAAACAT [CACACA_site700] | 11.4 ± 0.87 |
| TTTGAACTTTTATATACACACATTATTATAGTATAG [CACACA_site6851] | 10.04 ± 0.071 |
| ATAACATAAGGAAATACACACATATATAAGTATATA [CACACA_site778] | 10.02 ± 0.021 |
| TTATATACATAAAAATGTACTTTTTATAAAATATAT [XGTACX_site8281] | 11.2 ± 1 |
| AATTAGATGGATAAATGTACATAATGTGAATATATT [XGTACX_site86] | 11 ± 0.4 |
| ACAATATAGATTAAAAGTACAAATAGTAAATTATAT [XGTACX_site3165] | 11.2 ± 0.71 |

| Sequence | gcPBM binding intensity (ln) |
| --- | --- |
| TAAGTCATATAAATGTGTACATAAAAAAAAAAAATG [XGTACX_site1645] | 11.6 ± 1 |
| ATTAAATACATTAACACACACACAAATAAATACATA [CACACA_site5583] | 10.2 ± 0.25 |
| ATAAATACTTTTTGGTGTACACTTTTAAATGAAAAA [XGTACX_site3042] | 11.8 ± 1 |
| TAGTAATATATATTTTGTACATAAAATAATATATAA [XGTACX_site7971] | 10.9 ± 0.59 |
| ATAATCCTTGGACACACACACACACTAGTAAATAAA [CACACA_site4423] | 10.9 ± 0.57 |
| GTAAATACACATATGTGTACATATATATATATATAT [XGTACX_site3696] | 11.5 ± 0.86 |
| GACATTTGTGAGCTTGAGCCGTCAAACCACTAAATA [CACACA_negctrl_site552] | 9.99 ± 0.028 |
| GAATACACCACGCACACACACTTGAGAAAAAATAAA [CACACA_site7747] | 10.6 ± 0.56 |
| GAGAAAAGGAAATTCACACATATAAAGAAAGATCTA [CACACA_site5420] | 9.865 ± 0.064 |
| AAAGAAGGGAAACACACACACACACCCACAAAAAAA [CACACA_site3766] | 10.3 ± 0.33 |
| CTTTAAAACCGGTACTGTACACATAGTATTATTATC [XGTACX_site2602] | 11.6 ± 0.8 |
| TTCCCTTTTGTAAAATGTACATATATATTTAAACAA [XGTACX_site3263] | 11.2 ± 0.54 |
| ATATAAATATGACACACACACAAAAAAAATAAAGAC [CACACA_site6208] | 10.3 ± 0.2 |
| ATAGCCAAAAATCATGCACACCTAAAAAAAAAAAAA [CACACA_site8826] | 10.1 ± 0.6 |
| AAAAAAAAAATGTGCACACGCGTACACCCAAAAAAA [CACACA_site5149] | 11.7 ± 0.99 |
| TAAAAAAAAAAATGAACATGCAACAATTGTGATGAA [TGCATGCA_site332] | 9.74 ± 0.32 |
| AATATATCTTTTTACGGCAACCATATTTTTCCCATT [CACACA_negctrl_site963] | 10.21 ± 0.064 |
| ATTTTTTCTGTCTTAATTGGACCCACTGCAAATGGG [CACACA_negctrl_site1158] | 10.9 ± 0.54 |
| CCCTTTTCTAAATATTGTACGTATAAATTATATTAC [XGTACX_site7676] | 11.7 ± 0.88 |
| ATATAAATATAAACATGTACATATATATATATATAT [XGTACX_site2824] | 11.1 ± 0.69 |
| TTAAGAAACAAAGAAAGTACACAACATAATATAGAA [XGTACX_site477] | 11.4 ± 0.69 |
| AAAAAATATACATATTGTACATTTTTTATTAACACA [XGTACX_site6415] | 10.8 ± 0.49 |
| AACATATACACGAACACACACACATATATATATATA [CACACA_site502] | 10.3 ± 0.26 |

| Sequence | gcPBM binding intensity (ln) |
| --- | --- |
| ATATAATAGTTATATTGTACATAAATTATACACCTT [XGTACX_site628] | 11 ± 0.5 |
| GTATTATAAAAAGGAAGTACATATATACATATTATA [XGTACX_site1271] | 11.3 ± 0.75 |
| GGTAGTTATTATCTCCGTACTTATAAAGAAAAAAGG [XGTACX_site4674] | 10.9 ± 0.63 |
| TGTAAATAATATAATAGTACGCATATTTTTATTGAA [XGTACX_site284] | 11.4 ± 0.78 |
| GAAAATTTTTGGTGTACACAAAAAAATCCAAAAAAA [CACACA_site5042] | 11.7 ± 0.87 |
| ATAGAATACATATATGAACACACAGAGTTTTAAAAA [CACACA_site8879] | 10.15 ± 0.042 |
| ATACATATACACATATGTACATATGAAAAGAAAAAT [XGTACX_site6445] | 11.1 ± 0.64 |
| CATCTAAATTGTAGTTGTACACCTTAATCTTATTAC [XGTACX_site7547] | 11.7 ± 0.83 |
| TTACAAATAATTTGTTGTACGCTTTTTTTCTTTTTT [XGTACX_site7199] | 11.7 ± 1.1 |
| ATATACTATATTTTAACACACAAAAAAAAAAAATAT [CACACA_site1091] | 9.985 ± 0.035 |
| TACGAATTAAAAAAGAGTACAAATAAAATATCTACA [XGTACX_site7412] | 11.3 ± 0.84 |
| TTTTGTGGAGGATGGTGTACGGTATTGTATTATTAC [XGTACX_site1942] | 11.1 ± 0.64 |
| TTACATTATATACATACACACCCACCCACAAAAAAA [CACACA_site8187] | 10.7 ± 0.47 |
| ATAAGTAATATAATATGTACATATATATATATATAT [XGTACX_site3818] | 11.2 ± 0.5 |
| GAATTATAAGAATAAACACACAAGCTTAAAAAAAAA [CACACA_site1204] | 9.74 ± 0.18 |
| TAAAATTTAAAAAGGTGTACACTATAAATTAAAATA [XGTACX_site2081] | 11.7 ± 0.95 |
| GAATTAAAATAATACGTACACACATGTATAATACAT [CACACA_site1004] | 11.7 ± 1.2 |
| ACTTCATTTTATAAGTGTACATAATTTGTTTATATA [XGTACX_site5453] | 11.5 ± 0.85 |
| AATATATATATGTGTACACATCCAAAATAGGCATAC [CACACA_site5705] | 11.7 ± 1.1 |
| AATAAATAAATAAATAAAACAAAGGGATTACATACA [TGCATGCA_negctrl_site513] | 9.84 ± 0.11 |
